Measurements as given in the supplement of paper PMC11732987, “Enantioselective OTUD7B fragment discovery through chemoproteomics screening and high-throughput optimisation” (Communications Chemistry, 2025).

Legend:
Assay in all cases: log2 ratio of Biotin-Ahx-Ub-VS probe labelling (fragment/DMSO); higher = less target engagement (more negative = stronger competition), active = hit call of the paper (q ≤ 0.05, log2 ratio ≤ -1)
Settings in all cases: compound concentration: 200 uM; treatment time: 3 h
[1] = target: T1, USP19 (UniProt O94966)
T1 sequence (whole entry): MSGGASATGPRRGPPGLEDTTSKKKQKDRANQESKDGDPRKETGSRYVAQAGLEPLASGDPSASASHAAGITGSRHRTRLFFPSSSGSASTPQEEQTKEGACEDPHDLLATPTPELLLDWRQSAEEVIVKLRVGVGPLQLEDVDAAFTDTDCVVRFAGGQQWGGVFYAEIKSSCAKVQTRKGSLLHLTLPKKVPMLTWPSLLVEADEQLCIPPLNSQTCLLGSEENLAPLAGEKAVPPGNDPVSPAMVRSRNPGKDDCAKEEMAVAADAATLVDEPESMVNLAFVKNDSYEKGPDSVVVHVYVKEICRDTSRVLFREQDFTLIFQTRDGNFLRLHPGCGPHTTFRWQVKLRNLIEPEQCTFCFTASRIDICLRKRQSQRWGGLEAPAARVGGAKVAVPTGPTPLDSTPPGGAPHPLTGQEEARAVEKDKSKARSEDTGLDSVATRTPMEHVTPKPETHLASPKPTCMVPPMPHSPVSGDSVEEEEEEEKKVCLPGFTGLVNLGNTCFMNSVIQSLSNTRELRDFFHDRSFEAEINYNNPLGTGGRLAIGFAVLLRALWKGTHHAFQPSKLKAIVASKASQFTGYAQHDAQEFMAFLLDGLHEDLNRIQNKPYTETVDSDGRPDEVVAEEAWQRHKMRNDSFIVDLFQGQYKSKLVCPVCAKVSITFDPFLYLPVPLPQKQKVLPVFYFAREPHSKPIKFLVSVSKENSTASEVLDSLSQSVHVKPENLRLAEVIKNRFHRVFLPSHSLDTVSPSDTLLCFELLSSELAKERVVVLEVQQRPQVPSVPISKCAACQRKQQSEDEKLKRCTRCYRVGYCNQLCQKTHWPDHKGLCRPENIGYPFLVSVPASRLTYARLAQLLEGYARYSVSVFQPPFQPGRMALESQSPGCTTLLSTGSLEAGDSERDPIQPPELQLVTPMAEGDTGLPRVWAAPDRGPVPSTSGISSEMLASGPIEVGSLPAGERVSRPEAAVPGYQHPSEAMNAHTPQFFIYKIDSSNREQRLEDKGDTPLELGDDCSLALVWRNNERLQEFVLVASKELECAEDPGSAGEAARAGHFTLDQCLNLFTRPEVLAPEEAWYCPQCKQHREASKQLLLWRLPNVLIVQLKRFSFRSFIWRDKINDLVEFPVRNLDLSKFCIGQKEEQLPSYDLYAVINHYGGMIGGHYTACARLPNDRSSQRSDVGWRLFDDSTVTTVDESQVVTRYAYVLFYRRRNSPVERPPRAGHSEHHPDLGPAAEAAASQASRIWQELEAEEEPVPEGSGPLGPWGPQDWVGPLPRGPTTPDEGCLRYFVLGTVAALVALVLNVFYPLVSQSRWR
Method in brief: (§1)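 Using Biotin-Ahx-Ub-VS at 0.5 µM final for 1 h, DUBs were labelled in HEK293T lysate (495 µg per sample) that had first been treated in triplicate with fragment at 200 µM or vehicle for 3 h. NeutrAvidin enrichment, LysC and trypsin digestion and diaPASEF LC-MS/MS followed. Spectronaut label-free quantities were global-median-normalised. Values are average log2 fragment/vehicle ratios by unpaired t-test, using proteins with ≥2 unique peptides.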

[2] = target: T2, USP22 (UniProt Q9UPT9)
T2 sequence (whole entry): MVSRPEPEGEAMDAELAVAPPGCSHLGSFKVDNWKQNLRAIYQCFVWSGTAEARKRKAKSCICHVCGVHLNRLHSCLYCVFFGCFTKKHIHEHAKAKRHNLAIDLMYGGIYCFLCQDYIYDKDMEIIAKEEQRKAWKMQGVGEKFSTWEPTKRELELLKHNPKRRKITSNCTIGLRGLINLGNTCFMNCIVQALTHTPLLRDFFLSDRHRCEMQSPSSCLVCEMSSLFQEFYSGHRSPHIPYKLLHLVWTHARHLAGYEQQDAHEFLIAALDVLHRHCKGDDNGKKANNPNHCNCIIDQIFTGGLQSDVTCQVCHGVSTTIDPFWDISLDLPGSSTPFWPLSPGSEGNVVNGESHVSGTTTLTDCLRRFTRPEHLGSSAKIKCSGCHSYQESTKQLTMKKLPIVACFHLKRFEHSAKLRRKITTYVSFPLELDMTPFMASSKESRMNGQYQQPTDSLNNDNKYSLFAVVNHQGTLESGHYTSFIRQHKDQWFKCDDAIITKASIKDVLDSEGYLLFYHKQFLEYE
Method in brief: as §1

[3] = target: USP24 (UniProt Q9UPU5)
Method in brief: as §1

[4] = target: T3, USP25 (UniProt Q9UHP3)
T3 sequence (whole entry): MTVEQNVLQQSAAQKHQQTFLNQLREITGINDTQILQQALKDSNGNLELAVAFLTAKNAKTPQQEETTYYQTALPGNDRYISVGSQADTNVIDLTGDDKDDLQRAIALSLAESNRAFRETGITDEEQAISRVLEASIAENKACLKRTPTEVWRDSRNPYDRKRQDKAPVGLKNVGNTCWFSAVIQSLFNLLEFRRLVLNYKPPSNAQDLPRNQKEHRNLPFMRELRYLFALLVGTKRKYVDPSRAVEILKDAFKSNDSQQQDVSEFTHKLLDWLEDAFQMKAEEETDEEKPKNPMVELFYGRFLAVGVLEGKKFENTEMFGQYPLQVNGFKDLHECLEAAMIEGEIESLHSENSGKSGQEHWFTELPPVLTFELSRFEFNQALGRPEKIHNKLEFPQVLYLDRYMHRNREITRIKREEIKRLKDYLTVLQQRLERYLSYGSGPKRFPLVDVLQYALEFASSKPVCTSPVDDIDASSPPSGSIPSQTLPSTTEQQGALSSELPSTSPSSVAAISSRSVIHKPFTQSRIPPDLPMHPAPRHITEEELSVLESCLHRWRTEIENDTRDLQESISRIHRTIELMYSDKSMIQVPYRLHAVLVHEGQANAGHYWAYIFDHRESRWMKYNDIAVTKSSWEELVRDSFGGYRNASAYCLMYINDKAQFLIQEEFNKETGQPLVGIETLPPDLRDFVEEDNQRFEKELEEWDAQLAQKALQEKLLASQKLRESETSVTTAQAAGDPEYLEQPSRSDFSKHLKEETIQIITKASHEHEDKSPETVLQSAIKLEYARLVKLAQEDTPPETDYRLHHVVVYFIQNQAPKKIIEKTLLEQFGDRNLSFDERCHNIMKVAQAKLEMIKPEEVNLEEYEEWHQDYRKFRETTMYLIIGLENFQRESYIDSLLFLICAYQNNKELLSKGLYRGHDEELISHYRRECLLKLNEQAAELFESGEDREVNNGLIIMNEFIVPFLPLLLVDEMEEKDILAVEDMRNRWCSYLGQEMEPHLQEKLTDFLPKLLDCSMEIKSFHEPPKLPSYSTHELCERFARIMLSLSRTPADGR
Method in brief: as §1

[5] = target: T4, USP28 (UniProt Q96RU2)
T4 sequence (whole entry): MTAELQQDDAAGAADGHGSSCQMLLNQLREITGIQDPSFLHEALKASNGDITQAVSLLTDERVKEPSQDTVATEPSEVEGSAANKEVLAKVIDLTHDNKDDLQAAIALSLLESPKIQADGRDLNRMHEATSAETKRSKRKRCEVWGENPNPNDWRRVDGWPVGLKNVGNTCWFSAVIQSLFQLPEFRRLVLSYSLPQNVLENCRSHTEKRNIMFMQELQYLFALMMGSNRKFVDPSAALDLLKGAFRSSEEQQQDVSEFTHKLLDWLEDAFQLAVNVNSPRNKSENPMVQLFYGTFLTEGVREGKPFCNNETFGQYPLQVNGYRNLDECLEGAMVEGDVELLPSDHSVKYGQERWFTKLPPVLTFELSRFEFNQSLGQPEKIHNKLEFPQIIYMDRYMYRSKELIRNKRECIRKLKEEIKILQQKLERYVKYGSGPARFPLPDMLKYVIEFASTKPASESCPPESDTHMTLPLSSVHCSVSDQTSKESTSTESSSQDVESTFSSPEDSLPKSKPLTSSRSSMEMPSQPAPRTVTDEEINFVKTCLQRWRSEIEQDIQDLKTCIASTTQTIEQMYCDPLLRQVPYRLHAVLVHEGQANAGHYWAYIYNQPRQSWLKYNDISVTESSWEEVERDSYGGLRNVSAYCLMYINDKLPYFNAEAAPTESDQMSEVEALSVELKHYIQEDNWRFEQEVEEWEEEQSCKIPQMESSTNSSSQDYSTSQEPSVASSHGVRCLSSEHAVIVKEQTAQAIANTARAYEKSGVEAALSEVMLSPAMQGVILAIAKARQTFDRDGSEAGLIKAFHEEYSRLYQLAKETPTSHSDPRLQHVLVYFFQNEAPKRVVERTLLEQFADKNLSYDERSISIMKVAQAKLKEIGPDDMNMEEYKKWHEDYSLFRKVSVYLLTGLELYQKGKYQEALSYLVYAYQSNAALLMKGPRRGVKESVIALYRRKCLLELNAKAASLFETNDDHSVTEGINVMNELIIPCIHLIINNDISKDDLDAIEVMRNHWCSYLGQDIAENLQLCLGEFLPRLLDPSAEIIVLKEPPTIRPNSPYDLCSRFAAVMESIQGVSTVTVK
Method in brief: as §1

Measured: log2 ratio of Biotin-Ahx-Ub-VS probe labelling

Chain of USP24 (Q9UPU5 whole entry): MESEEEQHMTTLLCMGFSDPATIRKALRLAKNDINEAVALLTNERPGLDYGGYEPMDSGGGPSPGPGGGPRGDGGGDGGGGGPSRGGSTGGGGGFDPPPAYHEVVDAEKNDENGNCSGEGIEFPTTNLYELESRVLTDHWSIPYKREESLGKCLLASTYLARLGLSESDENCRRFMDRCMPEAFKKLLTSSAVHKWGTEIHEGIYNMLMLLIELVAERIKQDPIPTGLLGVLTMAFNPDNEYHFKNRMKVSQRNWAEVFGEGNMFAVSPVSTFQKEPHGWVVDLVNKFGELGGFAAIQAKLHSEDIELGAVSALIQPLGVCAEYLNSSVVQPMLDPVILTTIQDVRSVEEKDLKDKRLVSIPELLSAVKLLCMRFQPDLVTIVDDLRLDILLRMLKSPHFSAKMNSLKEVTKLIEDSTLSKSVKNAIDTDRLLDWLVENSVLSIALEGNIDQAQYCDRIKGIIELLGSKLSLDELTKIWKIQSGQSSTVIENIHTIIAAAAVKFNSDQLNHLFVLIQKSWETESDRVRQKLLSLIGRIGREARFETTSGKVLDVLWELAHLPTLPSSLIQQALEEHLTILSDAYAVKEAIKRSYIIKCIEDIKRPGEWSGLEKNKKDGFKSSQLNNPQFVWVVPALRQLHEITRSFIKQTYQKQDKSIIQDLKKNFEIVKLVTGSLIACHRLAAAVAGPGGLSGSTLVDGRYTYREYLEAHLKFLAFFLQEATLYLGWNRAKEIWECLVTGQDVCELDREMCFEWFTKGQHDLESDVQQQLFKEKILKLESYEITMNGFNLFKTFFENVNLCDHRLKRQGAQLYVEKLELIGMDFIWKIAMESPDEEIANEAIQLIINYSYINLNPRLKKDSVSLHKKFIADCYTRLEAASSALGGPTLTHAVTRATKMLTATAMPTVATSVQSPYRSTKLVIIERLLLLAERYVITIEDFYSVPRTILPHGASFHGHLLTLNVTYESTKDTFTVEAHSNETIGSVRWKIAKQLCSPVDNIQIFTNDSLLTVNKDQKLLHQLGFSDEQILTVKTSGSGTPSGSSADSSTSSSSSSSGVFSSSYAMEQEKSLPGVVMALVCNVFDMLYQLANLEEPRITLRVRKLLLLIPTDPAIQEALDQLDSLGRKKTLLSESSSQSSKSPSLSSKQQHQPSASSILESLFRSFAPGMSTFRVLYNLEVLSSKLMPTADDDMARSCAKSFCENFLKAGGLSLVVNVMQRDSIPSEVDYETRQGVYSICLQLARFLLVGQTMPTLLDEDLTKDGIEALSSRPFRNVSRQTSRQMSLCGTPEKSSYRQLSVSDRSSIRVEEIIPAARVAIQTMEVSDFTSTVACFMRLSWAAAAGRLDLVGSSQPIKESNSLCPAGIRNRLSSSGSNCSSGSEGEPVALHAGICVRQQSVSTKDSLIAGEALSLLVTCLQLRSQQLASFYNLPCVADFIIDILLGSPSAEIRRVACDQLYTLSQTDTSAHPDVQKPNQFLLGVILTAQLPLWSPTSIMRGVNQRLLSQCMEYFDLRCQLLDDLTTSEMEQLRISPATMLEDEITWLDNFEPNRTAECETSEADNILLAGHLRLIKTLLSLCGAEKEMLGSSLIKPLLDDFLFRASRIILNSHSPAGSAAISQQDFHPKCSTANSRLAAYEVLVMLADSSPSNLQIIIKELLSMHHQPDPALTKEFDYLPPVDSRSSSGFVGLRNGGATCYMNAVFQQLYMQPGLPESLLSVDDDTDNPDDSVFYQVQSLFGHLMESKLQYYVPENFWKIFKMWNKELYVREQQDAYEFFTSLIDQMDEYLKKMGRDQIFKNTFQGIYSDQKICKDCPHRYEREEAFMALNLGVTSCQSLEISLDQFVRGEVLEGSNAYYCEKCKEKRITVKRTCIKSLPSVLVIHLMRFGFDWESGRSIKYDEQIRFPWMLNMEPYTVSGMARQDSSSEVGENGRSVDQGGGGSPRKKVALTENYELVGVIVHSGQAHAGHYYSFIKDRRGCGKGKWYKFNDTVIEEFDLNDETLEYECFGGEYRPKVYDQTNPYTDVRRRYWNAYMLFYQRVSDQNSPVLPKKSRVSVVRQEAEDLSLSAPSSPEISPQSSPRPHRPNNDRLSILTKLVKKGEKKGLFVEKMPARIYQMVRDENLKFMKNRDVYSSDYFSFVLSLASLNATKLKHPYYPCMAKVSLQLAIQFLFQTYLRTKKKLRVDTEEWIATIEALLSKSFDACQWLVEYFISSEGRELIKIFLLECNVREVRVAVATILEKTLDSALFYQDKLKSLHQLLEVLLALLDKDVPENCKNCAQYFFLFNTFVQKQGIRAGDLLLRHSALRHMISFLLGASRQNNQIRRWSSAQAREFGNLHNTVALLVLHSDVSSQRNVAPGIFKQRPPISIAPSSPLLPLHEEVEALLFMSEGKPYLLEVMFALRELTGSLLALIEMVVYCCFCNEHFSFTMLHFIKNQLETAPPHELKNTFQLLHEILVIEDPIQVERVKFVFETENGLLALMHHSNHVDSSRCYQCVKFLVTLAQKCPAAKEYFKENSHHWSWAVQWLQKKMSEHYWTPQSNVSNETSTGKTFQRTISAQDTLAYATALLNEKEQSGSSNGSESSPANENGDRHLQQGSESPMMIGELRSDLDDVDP

Cc1ncc2c(n1)CCN(C(=O)CCl)C2
inactive: [1] -0.479 | [2] -0.119 | [3] -0.198 | [4] -0.361 | [5] -0.688
